HCMV inh: human cytomegalovirus inhibition; 4.5% of 410,000 active; AID 1259415; HFF cells, HCMV-luciferase reporter, 72 h; stronger effect = lower value; activity change, negative = inhibition, % at 57.5 µM; in the data active = activity change below about -60%; inconclusive = no clear call, values can overlap the other calls; inactive = above about -39%
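Inhibition of viral replication was scored as loss of reporter luminescence in HFFs infected with HCMV-luciferase (MOI 1 PFU/cell) for 72 h; compounds tested at 2 doses, normalized to buffer and Salinomycin controls.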
HCV inh: HCV inhibition; Huh7.5.1 HCVcc-Cre infection, luciferase reporter, 44 h; Potency, µM (doses to about 41.8 µM), for the others: at the top dose activity change, negative = inhibition, most hits filed as inhibitors; 3.4% of 340,000 active; active = well fitted inhibition curve with a large enough effect; inconclusive = small, poorly fitted or top-dose-only effect, or another doubt; inactive = no such curve, though single readings can be large or run the other way; note: potency is the fitted concentration of half-maximal effect
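Infectious HCV cell culture screen: compound-treated cells (1,000/well, pre-plated 4 h) are infected with HCVcc-Cre at roughly 0.5 moi and grown 44 h. Infection is quantified by luciferase signal after 15 min substrate incubation at room temperature.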
Marburg entry inh: blocks Marburg virus binding to or entry into cells; Marburg virus pseudotyped entry inhibition, cell reporter; Potency, µM (top dose mostly 37.8 µM), for inactives: top-dose activity change, negative = inhibition, actives largely listed as inhibitors; 1.8% of 300,000 active; calls by dose curve; tested in HEK293 cells; note: potency is the fitted concentration of half-maximal effect
FMDV antiviral: blocks foot and mouth disease virus; FMDV antiviral cell-based qHTS; Potency, µM (series often up to 57.9 µM), without a hit: at the top dose activity change, negative = inhibition, hits mostly inhibitors; 1.2% of 410,000 active; calls by dose curve; tested in HEK293T cells; note: read-out not given here; potency is the fitted concentration of half-maximal effect; nearly all actives have a fitted effect of over 45% in size
Lassa entry inh: blocks Lassa virus binding to or entry into cells | Lassa virus pseudotype entry inhibition, cell reporter | Potency, µM (titrated, usually from 37.9 µM), without a hit: at the top dose activity change, negative = inhibition, actives largely listed as inhibitors | 1.2% of 300,000 active | AID 540256; calls by dose curve; tested in HEK293 cells; note: potency is the fitted concentration of half-maximal effect; nearly all actives have a fitted effect of over 50% in size
* = called active by the depositor; ? = inconclusive; . = no result shown; + = active, no number; [ ] = dose if it differs, or a comment. In the library only some 7.9% were active in any assay of this set; here they are far more common. % is set by controls: 0 for no effect and ±100 for the full control effect.

SMILES	HCMV inh	HCV inh	Marburg entry inh	FMDV antiviral	Lassa entry inh
CCOC(=O)Cc1ccc(NC(=O)NCc2c(-n3cccc3)sc3c2CCCC3)cc1	6	.	6%[46.1 µM]	-1%	-9%[46.1 µM]
Cc1ccc(C(C(=O)NCc2ccc(F)cc2)N(Cc2ccco2)C(=O)c2snc(C(N)=O)c2N)o1 (stereo not drawn)	-81*	?	?	18%	?
COc1ccc(CNC(=O)c2cc3c(=O)n(C)c4ccccc4c3n2C)cc1	2	.	2%[46.1 µM]	-2%	-10%[46.1 µM]
Cc1[nH]c2ccc(OC(F)(F)F)cc2c1CCNCc1ccc(Cl)cc1	-99*	?	?	-17%	?
NC(=O)c1ccc(NC(=O)C#Cc2ccccc2)cc1	-103*	?	4.5µM*	-6%	2.2µM*
COc1cccc(-n2ccnc2SCC(=O)Nc2ccc(Cl)c(Cl)c2)c1	-61*	.	.	-7%	0%[46.1 µM]
CC(C)c1cc(-c2nc(-c3ccc(Cl)cc3)no2)n[nH]1	-68*	.	.	-16%	?
CCOc1ccc(N2C(=O)/C(=C/c3cccs3)N(CC(=O)OC)C2=S)cc1	18	4%	?	-8%	-8%
CCN(CC)CCN(C(=O)c1cc2c(ccc3ccccc32)oc1=O)c1nc2cc3c(cc2s1)OCCO3	-98*	-23%	?	-2%	11%[46.1 µM]
CCN(CC)CCNc1cc(C)nc2c1C(=O)C(=O)C=C2N1CCCCC1	-98*	?	.	?	.
CCN(CC)CC(=O)NN=C(c1ccccc1)c1ccccc1	-38	18%	?	-12%	-15%
COc1ccc(-n2nc(C(=O)Nc3ccc(OC)c(OC)c3)c3c4ccccc4n(C)c3c2=O)cc1	-64*	?	-26%	-16%	?
CCc1cccc(OCC(=O)Nc2ccc(S(=O)(=O)N3CCCC3)cc2)c1	-27	11µM*	-14%[46.1 µM]	-29%	-29%[46.1 µM]
Cc1n[nH]c(=O)c2c(NC(=O)CSc3nn(-c4ccccc4)c(=S)s3)oc(C)c12	-98*	19%	-7%	-5%	-3%
O=[N+]([O-])c1ccc(Oc2ccc(F)cc2)c2ccncc12	-68*	?	2%	?	-18%
CCCCOc1cccc(NC(=O)c2cccc(C(=O)Nc3cccc(OCCCC)c3)c2)c1	-30	.	.	-15%	0%[46.1 µM]
O=C(Nc1ccccc1)OC[C@@H]1C=CS(=O)(=O)N1Cc1ccc(Br)cc1	-101*	.	.	-8%	.
CCCCCn1c(=O)[nH]c2cc(C(=O)N3CCN(c4cccc(C)c4)C(C)C3)ccc2c1=O (stereo not drawn)	-28	.	?	16µM*	?
CCCCCC1=CC2=C(C(=O)OC)C(c3ccccc3)NC(=O)N2CC1 (stereo not drawn)	.	.	1%[14.2 µM]	.	.
Cc1ccc(C)c(N2CCN(CCCNC(=O)Cn3cc4c(n3)CCCCC4)CC2)c1	-30	5.6µM*	-1%	?	.
COc1ccc(-c2ccc(=O)n(CC(=O)Nc3ccc(OC)c(OC)c3)n2)cc1	+	.	.	-12%	-30%[46.1 µM]
CCCCOc1ncnc2c1[nH]c1ccc(OCC)cc12	-20	11%	13%	20%	-9%
c1ccc(OCCSc2nc3ccccc3[nH]2)cc1	4	-9%	3%	22%	?
COc1cccc(N2C(=O)C(CC(=O)Nc3ccccc3)N(CCc3sccc3C)C2=O)c1 (stereo not drawn)	-4	.	?	-4%	?
COc1ccc(-n2c(Cc3cccn3C)nnc2SCC(=O)N2CCCc3ccccc32)cc1	13	.	-4%	21%	22%[14.3 µM]
SMILES	HCMV inh	HCV inh	Marburg entry inh	FMDV antiviral	Lassa entry inh
Cc1ccc(CS(=O)(=O)c2ncc(Cl)c(C(=O)Nc3nc4ccc(C)cc4s3)n2)cc1	-107*	.	?	?	?
CCOC(=O)c1sc(N2C(=O)c3oc4ccc(C)cc4c(=O)c3C2c2ccccc2F)nc1C (stereo not drawn)	-4	.	-3%[46.1 µM]	-11%	6%[46.1 µM]
O=S1(=O)[C@H]2C[C@H](CO)O[C@@]2(CO)CN1Cc1ccc(-c2ccc(F)cc2)cc1	-20	11µM*	.	-19%	.
Cn1nc(C(=O)Nc2ccc(F)c(Cl)c2)c2c1-c1ccccc1S(=O)(=O)C2	-19	.	.	-7%	-23%[46.1 µM]
CC(C)(C)C1CCC(C(=O)OCC(=O)Nc2ccc3[nH]c(=O)[nH]c3c2)CC1 (stereo not drawn)	-72*	19%	?	-21%	18%[46.1 µM]
O=C(C[n+]1ccccc1)N1c2ccccc2Sc2ccccc21	-75*	?	-9%[46.1 µM]	7%	.
CCN1CCN(c2ccc([N+](=O)[O-])c(Sc3nc4ccccc4[nH]3)c2)CC1	-32	22µM*	?	-14%	-4%
Cc1ccc(CSc2nnc(SCC(=O)N/N=C/C=C/c3ccco3)s2)cc1	-61*	-2%	?	11%	?
Cc1nc2cc(NCc3nc4ccccc4n3Cc3ccccc3)ccc2n1C	14	-27%	10µM*	-30%	?
COC(=O)c1c(NC(=O)Cc2coc3ccc(C(C)C)cc23)sc2c1CCC2	16	.	?	-16%	?
Cc1csc(NC(=O)c2ccc(Cl)cc2[N+](=O)[O-])n1	3	1.6µM*	?	-22%	-19%
O=C(c1ccc2c(c1)N(Cc1ccc(F)cc1)C(=O)c1ccccc1S2(=O)=O)N1CCN(Cc2ccccc2)CC1	?	.	?	-14%	?
O=C(N[C@H]1CC[C@@]23CCCN2C(=O)CCC[C@H]3[C@H]1Cc1ccccc1)c1ccccc1	6	.	.	.	.
COc1cccc(-c2nc3cc(SC)ccc3cc2CN(C(=O)c2sccc2C)C2CC2)c1	.	.	.	-3%	.
Oc1ccccc1-c1nc(NCc2ccco2)c2ccccc2n1	2	3.2µM*	-59%	13%	2%
Cc1cc(NC(=O)c2cc(-c3ccc(Cl)c(Cl)c3)on2)n(-c2ccccc2)n1	6	.	-4%[46.1 µM]	3%	8%[46.1 µM]
Cc1cccc(Nc2nc(-c3sc(C)nc3C)cs2)c1	22	2.8µM*	?	?	?
O=C(NCCC1=CCCCC1)C1CCN(S(=O)(=O)c2ccccc2)CC1	-5	8%	?	-6%	-1%[46.1 µM]
Cc1ccc(C(=O)Nc2cccc(-c3cn4ccccc4n3)c2)cc1	42	-19%	?	7%	-27%[46.1 µM]
CN(C)CCCNc1cc(-c2ccccc2)nc2cc(-c3cccc(F)c3)nn12	33	?	.	-20%	.
COC(=O)C(=C/C(C)=C/c1cccnc1)C(=O)OC	?	-20%	?	22µM*	-18%[46.1 µM]
CCOc1ccc(S(=O)(=O)NCC(c2ccco2)S(=O)(=O)c2cccs2)cc1 (stereo not drawn)	-26	.	.	54%	?
O=C(N/N=C/c1c[nH]c2ccccc12)c1ccc(Cl)cc1	-39	?	?	52%	8%
O=c1c2cnn(-c3ccc(F)cc3)c2ncn1Cc1cccc(Cl)c1	-1	.	?	0%	?

Screening results: PubChem, National Center for Advancing Translational Sciences (NCATS)
